This note sets out measurements from PubChem BioAssay.

Where “and” joins values, the source holds several entries; their conditions need not be identical. Equal values may be shown once. Results filed as inconclusive are left out. Calls of active or inactive are those of the source. Unless noted, cut-off not given; nearly all actives show AC50 up to about 26 µM.

A short description of assay [1]: viability loss in pontine glioma line – cell-based, SU-DIPG-XXV, MIPE5.0, CellTiter-Glo, qHTS, dose response (AID 1347065).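 Further: cells exposed to compound for 48 hours before ATP readout.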 Conditions: CellTiter-Glo ATP luminescence. (ATP-based viability assays read luminescence as a measure of living cells.)
The nature of assay [2]: SU-DIPG-VI glioma cell viability, MIPE4.0 library, CellTiter-Glo luminescence, qHTS (AID 1347066; cut-off not given, nearly all actives have AC50 up to about 30 µM;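 further: cells exposed to compound for 48 hours before readout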). Particulars: CellTiter-Glo ATP luminescence.
The nature of assay [3]: JHH-DIPG-1 glioma cell viability, MIPE5.0 library, CellTiter-Glo luminescence, qHTS (AID 1347067).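 Further: cells exposed to compound for 48 hours before readout.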 Particulars: JHH-DIPG-1 glioma viability, CellTiter-Glo ATP luminescence.
A short description of assay [4]: SU-DIPG-XXV glioma cell viability, MIPE5.0 library, qHTS (AID 1347068; cut-off not given, nearly all actives have IC50 up to about 30 µM).
Assay [5] can be described thus: sensitizers of A549 cells to miR-34 induction, primary screen, imaging, A549 dox-inducible miR-34, nuclei and caspase counts (AID 1347080;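 active means compounds whose cell count with miR-34 switched on is under 0.7 times the count with it off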). Conditions: A549 miR-34 inducible, Hoechst nuclei count, 48 h.
The nature of assay [6]: survival rescue of mitochondrial mutant cells in low glucose, primary screen, MELAS cybrids, Rieske KO mouse fibroblasts, CellTiter-Glo (AID 1508586;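 active means mean z-score across replicates of 1.96 or higher in either the MELAS or the Rieske mutant cell line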;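 further: z relative to plate mean and SD of compound and empty wells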).
Assay [7] deals with NAD(+) hydrolase SARM1 (Homo sapiens) (UniProt Q6SZW1). The experiment in a line: SARM1 TIR NADase inhibitors, cell lysate, NAD-Glo luminescence (AID 1508614;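 active means compound whose remaining NAD level is above about 45 nM, limit read from the data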). Particulars: SAM-TIR HEK293T lysate NADase, at 1 µM, stronger effect = higher value.
NAD(+) hydrolase SARM1 (Homo sapiens), sequence (Q6SZW1 whole entry, looked up, the tested form may be a part): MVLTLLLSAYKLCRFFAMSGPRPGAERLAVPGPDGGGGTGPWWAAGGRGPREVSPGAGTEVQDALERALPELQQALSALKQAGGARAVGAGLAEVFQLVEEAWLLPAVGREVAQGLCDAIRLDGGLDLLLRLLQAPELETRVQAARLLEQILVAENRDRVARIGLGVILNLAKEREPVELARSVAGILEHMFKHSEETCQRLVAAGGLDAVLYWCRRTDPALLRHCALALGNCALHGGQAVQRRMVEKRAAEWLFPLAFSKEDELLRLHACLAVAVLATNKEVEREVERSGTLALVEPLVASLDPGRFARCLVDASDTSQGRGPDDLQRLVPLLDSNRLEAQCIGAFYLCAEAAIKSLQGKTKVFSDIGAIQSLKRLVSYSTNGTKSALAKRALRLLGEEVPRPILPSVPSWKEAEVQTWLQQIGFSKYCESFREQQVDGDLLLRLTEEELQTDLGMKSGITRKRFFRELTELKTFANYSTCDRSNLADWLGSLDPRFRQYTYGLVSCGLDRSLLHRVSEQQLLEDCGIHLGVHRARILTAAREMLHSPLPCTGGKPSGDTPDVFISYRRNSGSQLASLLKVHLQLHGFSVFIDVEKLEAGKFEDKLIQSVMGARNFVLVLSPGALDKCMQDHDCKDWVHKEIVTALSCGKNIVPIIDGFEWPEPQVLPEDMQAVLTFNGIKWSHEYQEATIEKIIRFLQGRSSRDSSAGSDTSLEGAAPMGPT
Assay [8] deals with Mitogen-activated protein kinase 7 (Homo sapiens) (UniProt Q13164). Description: ERK5 transactivation activators in reporter cells, primary screen, cell-based, HTS (AID 1508626;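 active means luciferase signal above three times the same-plate solvent-only control wells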;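 further: luciferase driven by Gal4-ERK5 fusion binding five Gal4 sites before minimal TATA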). Particulars: HeLa Gal4-ERK5 transactivation, 18 h, at 5 µM, stronger effect = higher value.
Mitogen-activated protein kinase 7 (Homo sapiens), sequence (Q13164 whole entry, looked up, the tested form may be a part): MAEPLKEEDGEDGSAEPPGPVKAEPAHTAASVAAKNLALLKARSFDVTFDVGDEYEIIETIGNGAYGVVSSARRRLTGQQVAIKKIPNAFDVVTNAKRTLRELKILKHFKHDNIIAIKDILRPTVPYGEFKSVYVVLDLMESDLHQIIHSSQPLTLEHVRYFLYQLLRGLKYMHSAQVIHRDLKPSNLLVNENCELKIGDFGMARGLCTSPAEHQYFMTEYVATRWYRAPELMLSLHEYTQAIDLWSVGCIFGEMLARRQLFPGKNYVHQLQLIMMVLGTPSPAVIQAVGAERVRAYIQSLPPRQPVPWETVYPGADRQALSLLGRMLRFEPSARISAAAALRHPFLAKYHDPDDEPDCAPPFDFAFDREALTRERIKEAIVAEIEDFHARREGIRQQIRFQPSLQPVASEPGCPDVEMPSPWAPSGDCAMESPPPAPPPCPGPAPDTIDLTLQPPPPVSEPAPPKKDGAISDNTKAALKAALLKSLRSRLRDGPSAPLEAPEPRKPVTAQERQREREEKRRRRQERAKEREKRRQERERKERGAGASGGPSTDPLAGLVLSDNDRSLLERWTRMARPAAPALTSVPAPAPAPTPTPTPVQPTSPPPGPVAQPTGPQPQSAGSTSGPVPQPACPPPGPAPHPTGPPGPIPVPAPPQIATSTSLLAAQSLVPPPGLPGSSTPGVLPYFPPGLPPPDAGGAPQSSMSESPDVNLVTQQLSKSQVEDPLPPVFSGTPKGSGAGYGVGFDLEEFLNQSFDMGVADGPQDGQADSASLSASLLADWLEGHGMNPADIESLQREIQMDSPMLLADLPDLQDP
The nature of assay [9]: phospholipid biosynthesis inhibitors in animal cells, primary screen, cell-based, LOPAC library, screen 4 (AID 1347384; call rule not given here). Particulars: phospholipid biosynthesis inhibition screen, at 10 µM.
A short description of assay [10]: viability rescue of complex I mutant cybrids, primary screen, cell-based, galactose medium, ATP luminescence (AID 1645843;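 active means z-score of at least 1.8 in each of two replicates, scored against plate mean and spread of sample wells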;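 further: positive z means more ATP and so rescue of galactose-driven cybrid death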). Conditions: complex I mutant cybrid cells, 72 h, stronger effect = higher value.
Setting [11] is: stronger effect = lower value, cell number ratio, induced over uninduced.
The mark [12] stands for this setting: measured here: relative caspase fold change +Dox/-Dox.
Setting [13] is: measured here: total cells with miR-34 induction, stronger effect = lower value.
The mark [14] stands for this setting: measured here: total cells without miR-34 induction.
Where [15] appears, read: MELAS cybrid survival, CellTiter-Glo 48 h, stronger effect = higher value.
Where [16] appears, read: Rieske KO mouse fibroblast survival, CellTiter-Glo 72 h.

`Cc1cc2cc3c(C)cc(=O)oc3c(C)c2o1`: the molecule was called inactive in assay [1], in assay [2], in assay [3] and in assay [4]. The fold change is 0.952 (inactive) and 0.881 (inactive) in assay [5] (setting [11]); 1.2 and 2.5 in assay [5] (setting [12]). Besides, the cell count was 9030 and 10900 in assay [5] (setting [13]); 9480 and 12400 in assay [5] (setting [14]). Besides, the z-score in assay [6] (setting [15]) is -0.707 (inactive); in [6] (setting [16]), -0.528. The remaining NAD in assay [7] was 10 nM (inactive). Also, in [8], the luciferase signal is 104 AU (inactive).
On to `NC(=O)c1ncn([C@@H]2O[C@H](CO)[C@@H](O)[C@H]2O)c1O`, for which the result in [1], in assay [2], in assay [3], in assay [4] and in assay [9] was inactive. For the same molecule, the fold change was 1.09 (inactive) in assay [5] (setting [11]) and 1.07 in assay [5] (setting [12]). Also, the figures for the cell count in [5] (setting [13]) and in assay [5] (setting [14]) were 10800 and 9890, respectively. For the same molecule, the z-score in assay [10] is 0.59 (inactive).
Consider `CN(C)CCc1c[nH]c2ccc(CS(=O)(=O)N3CCCC3)cc12`, for which the molecule was classed as inactive in assay [1], in assay [2], in assay [3] and in [4]. Moreover, the values for the fold change in assay [5] (setting [11]) and in assay [5] (setting [12]) were 0.94 (inactive) and 1.05, respectively. For the same molecule, the values for the cell count in assay [5] (setting [13]) and in [5] (setting [14]) were 7180 and 7640, respectively. The values for the z-score in assay [6] (setting [15]) and in [6] (setting [16]) were -0.0807 (inactive) and -0.352, respectively. The remaining NAD in assay [7] was 10 nM (inactive). Besides, the luciferase signal in assay [8] was 52 AU (inactive).
Take `O=C(O)CCNC(=O)c1ccc(N=Nc2ccc(O)c(C(=O)O)c2)cc1`: the call in assay [1], in assay [2], in [3] and in assay [4] was inactive. Moreover, the fold change is 0.971 (inactive) and 0.94 (inactive) and 0.899 (inactive) in assay [5] (setting [11]); 0.807 and 0.806 and 1.14 in assay [5] (setting [12]). Besides, the cell count in [5] (setting [13]) is 9210 and 7860 and 9290; in assay [5] (setting [14]), 9490 and 8360 and 10300. The z-score in assay [6] (setting [15]) was -1.26 (inactive); in [6] (setting [16]) it was -1.16; in assay [10] it was 1.23 (inactive). In addition, the remaining NAD in [7] was 10 nM (inactive).
As to `CCC[C@H](N[C@@H](C)C(=O)N1[C@H](C(=O)O)C[C@@H]2CCCC[C@@H]21)C(=O)OCC`, the molecule was classed as inactive in [1], in assay [2], in [3] and in assay [4]. In addition, the fold change was 0.917 (inactive) and 0.847 (inactive) in assay [5] (setting [11]); 0.846 and 3.59 in assay [5] (setting [12]). Also, the cell count was 9000 and 11500 in assay [5] (setting [13]); 9820 and 13600 in [5] (setting [14]). In addition, the figures for the z-score in [6] (setting [15]) and in assay [6] (setting [16]) were 0.628 (inactive) and -0.272, respectively. In addition, the remaining NAD in [7] was 10 nM (inactive). In assay [8], the luciferase signal was 156 AU (inactive).
`CC1=C(C)C(=O)C(C(CCCCCC(=O)O)c2ccccc2)=C(C)C1=O` (centres undefined): the result in assay [1], in [2], in assay [3] and in assay [4] was inactive. The fold change is 0.907 (inactive) in assay [5] (setting [11]) and 0.844 in assay [5] (setting [12]). Moreover, the cell count in assay [5] (setting [13]) was determined as 9450; in assay [5] (setting [14]), 10400. Besides, in assay [7], the remaining NAD was 10 nM (inactive).
For the molecule `COCCCOc1cc(C[C@@H](C[C@H](N)[C@@H](O)C[C@H](C(=O)NCC(C)(C)C(N)=O)C(C)C)C(C)C)ccc1OC`, the call in [1], in [2], in assay [3] and in assay [4] was inactive. Further, the fold change in [5] (setting [11]) was 0.948 (inactive); in assay [5] (setting [12]) it was 0.866. In addition, the cell count worked out at 8860 in [5] (setting [13]) and 9350 in assay [5] (setting [14]). For the same molecule, the remaining NAD in assay [7] was 10 nM (inactive). Further, the luciferase signal in assay [8] was 68 AU (inactive).
Consider `NCCS(=O)(=O)O`, for which the molecule was classed as inactive in assay [1], in [2], in [3], in assay [4] and in [9]. The fold change in assay [5] (setting [11]) is 0.992 (inactive) and 0.904 (inactive); in assay [5] (setting [12]), 1.43 and 3.02. Further, the cell count was 10100 and 12500 in [5] (setting [13]); 10200 and 13800 in [5] (setting [14]). Moreover, the remaining NAD in [7] is 10 nM (inactive). In addition, the luciferase signal in assay [8] is 80 AU (inactive). For the same molecule, the z-score in assay [10] is 0.675 (inactive).
